Among the test systems are DU-145 prostate; K-562 leukemia; MALME-3M melanoma; MDA-MB-231 breast; RXF 393 renal; SF-268 CNS; SF-295 CNS; SF-539 CNS; UACC-257 melanoma; M14 melanoma.
Common to all, as to assay: NCI-60 one-dose screen, 48 h (100 = growth as untreated, 0 = no growth, -100 = all killed)
What all share (settings): 10 µM unless noted

This passage reports growth results from PubChem BioAssay (NCI).

About 83,000 compounds went through this panel and 20% of them were active in at least one assay; those are over-represented in the sample as a whole.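 Single-concentration screen, 48 h exposure, 96-well plates. Endpoint: percent growth. Below 10 = active.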 Values without a mark were called inactive. Active and inactive are the calls of the source.

Turning to `S=C(N/N=C/c1cc(Cl)cc(Cl)c1)NC12CC3CC(CC(C3)C1)C2`, the growth in the experiment on DU-145 prostate is 77.4%; with K-562 leukemia, 79.5%; in the experiment on MALME-3M melanoma, 54.6%; with MDA-MB-231 breast, 52.6%; with RXF 393 renal, 67.2%; with SF-268 CNS it was 64.6%. In addition, the growth in the experiment with SF-295 CNS was 35.1%; in the experiment with SF-539 CNS, 68.9%; in the experiment with UACC-257 melanoma it was 83%; in the experiment with M14 melanoma, 89%.
For `COC1NC(Cl)=C(C#N)C(C#N)(C#N)C1(C)C` (stereo not given), the growth with DU-145 prostate is 94.2%; with K-562 leukemia it was 77.1%; in the experiment with MALME-3M melanoma, 146%; in the experiment with MDA-MB-231 breast, 88.6%; with RXF 393 renal it was 3.25% (active); in the experiment with SF-268 CNS, 122%. For the same compound, the growth with SF-295 CNS was 115%; in the experiment with SF-539 CNS it was 92.3%; in the experiment on UACC-257 melanoma, 102%; in the experiment with M14 melanoma, 59.1%.
For the compound `Cc1c(Cc2ccccc2)c(=O)oc2c(C)c(OCc3n[nH]c(=S)o3)ccc12`, the growth was 19.4% in the experiment with DU-145 prostate; 71.6% in the experiment with K-562 leukemia; 48.7% with MALME-3M melanoma; 80.7% in the experiment with MDA-MB-231 breast; 98.8% in the experiment on RXF 393 renal; 75.9% with SF-268 CNS. Also, the growth with SF-295 CNS is 77%; in the experiment with SF-539 CNS, 92.1%; in the experiment with UACC-257 melanoma it was 88%; in the experiment with M14 melanoma, 99.3%.
On to `COc1cc2ncnc(Nc3ccc4c(cnn4C(=O)Nc4ccccc4)c3)c2cc1OC`, for which the growth was 89.3% with DU-145 prostate; 58.3% with K-562 leukemia; 85.6% in the experiment on MALME-3M melanoma; 112% with MDA-MB-231 breast; 87.3% with RXF 393 renal; 97.2% with SF-268 CNS. The growth with SF-295 CNS was 100%; with SF-539 CNS it was 86.1%; with UACC-257 melanoma, 94.9%; in the experiment with M14 melanoma, 95.7%.
Turning to `N/C(=N\O)c1ccncc1`, the growth in the experiment with DU-145 prostate is 104%; with K-562 leukemia, 104%; with MALME-3M melanoma it was 108%; in the experiment on MDA-MB-231 breast, 102%; with RXF 393 renal, 115%; in the experiment with SF-268 CNS, 97.9%. Further, the growth in the experiment with SF-295 CNS is 94.5%; in the experiment with SF-539 CNS, 105%; in the experiment with UACC-257 melanoma, 106%; in the experiment on M14 melanoma it was 99.8%.
As to `O=C(Cc1ccccc1[N+](=O)[O-])c1ccc2c(c1)OCO2`, the growth in the experiment with DU-145 prostate is 106%; in the experiment on K-562 leukemia, 94.1%; in the experiment on MALME-3M melanoma, 96.1%; with MDA-MB-231 breast it was 109%; with RXF 393 renal it was 104%; in the experiment on SF-268 CNS, 94.1%. Also, the growth with SF-295 CNS is 96.1%; in the experiment with SF-539 CNS, 101%; in the experiment on UACC-257 melanoma, 98.7%; with M14 melanoma, 103%.
Regarding `COc1cc2oc(-c3ccc(NC(=O)c4ccccc4)cc3)cc(=O)c2c(OC)c1OC`, the growth in the experiment on DU-145 prostate was 82.3%; in the experiment with K-562 leukemia, 102%; in the experiment on MALME-3M melanoma it was 74.8%; with MDA-MB-231 breast, 74.9%; in the experiment with RXF 393 renal, 90.2%; with SF-268 CNS, 77.5%. The growth in the experiment on SF-295 CNS was 77.4%; in the experiment with SF-539 CNS, 81.6%; in the experiment on UACC-257 melanoma, 97.3%; with M14 melanoma, 92.8%.
Regarding `CCOc1ccc(/C=N/NC(=O)c2cccc3ccccc23)cc1OCC`, the growth in the experiment with DU-145 prostate is 106%; in the experiment on K-562 leukemia, 80.7%; in the experiment with MALME-3M melanoma, 114%; in the experiment with MDA-MB-231 breast it was 96%; in the experiment with RXF 393 renal, 109%; in the experiment on SF-268 CNS, 108%. For the same compound, the growth is 89.1% with SF-295 CNS, 105% in the experiment with SF-539 CNS, 109% with UACC-257 melanoma and 123% in the experiment on M14 melanoma.
On to `N#Cc1c(N)nc(Nc2nc3ccccc3[nH]2)nc1-c1ccc(Cl)cc1`, for which the growth is 123% with DU-145 prostate; 92.3% in the experiment with K-562 leukemia; 125% in the experiment on MALME-3M melanoma; 106% in the experiment on MDA-MB-231 breast; 114% with RXF 393 renal; 101% in the experiment with SF-268 CNS. For the same compound, the growth is 112% with SF-295 CNS, 111% in the experiment on SF-539 CNS, 109% in the experiment with UACC-257 melanoma and 103% with M14 melanoma.
Regarding `N#Cc1c2ncccc2c2nnc3cc(Cl)c(Cl)cc3n12`, the growth is 89.2% in the experiment with DU-145 prostate; 91% in the experiment with K-562 leukemia; 79.6% in the experiment on MALME-3M melanoma; 67% in the experiment on MDA-MB-231 breast; 116% with RXF 393 renal; 90.6% in the experiment with SF-268 CNS. Also, the growth is 105% in the experiment on SF-295 CNS, 97.1% with SF-539 CNS, 95.3% with UACC-257 melanoma and 100% with M14 melanoma.
As to `BrCCCOc1ccc(Oc2ccc(OCCCBr)cc2)cc1`, the growth is 116% with DU-145 prostate; 109% in the experiment on K-562 leukemia; 117% with MALME-3M melanoma; 104% in the experiment with MDA-MB-231 breast; 80.8% in the experiment with RXF 393 renal; 111% in the experiment with SF-268 CNS. The growth in the experiment with SF-295 CNS is 116%; in the experiment on SF-539 CNS, 113%; in the experiment on UACC-257 melanoma, 90.4%; in the experiment with M14 melanoma, 102%.
In the case of `O=C1/C(=C\c2cn(-c3nc(N4CCOCC4)nc(N4CCOCC4)n3)c3ccccc23)c2ccccc2N1c1c(Cl)cccc1Cl`, the growth is 57.1% with DU-145 prostate; 80.6% with K-562 leukemia; 95.6% in the experiment on MALME-3M melanoma; 76.9% with MDA-MB-231 breast; -10.8% (active) in the experiment on RXF 393 renal; 57.8% in the experiment with SF-268 CNS. For the same compound, the growth in the experiment with SF-295 CNS is 37.6%; in the experiment on SF-539 CNS, 63%; with UACC-257 melanoma it was 80.7%; in the experiment on M14 melanoma it was 78.2%.
Regarding `C/C(CCC(=O)O)=N/Nc1ccc([N+](=O)[O-])cc1`, the growth is 82.2% with DU-145 prostate; 22.3% in the experiment with K-562 leukemia; 111% in the experiment on MALME-3M melanoma; 51.4% with MDA-MB-231 breast; 99.4% with RXF 393 renal; 72.3% in the experiment on SF-268 CNS. The growth with SF-295 CNS is 2% (active); in the experiment on SF-539 CNS, 12.7%; in the experiment on UACC-257 melanoma it was 90.3%; in the experiment with M14 melanoma it was 24.3%.
